HTT prom inh = HTT promoter inhibition; HEK293 HTT promoter firefly luciferase reporter, 24 h; 48,000 tested, 0.93% active; Potency, µM (series often up to 57.5 µM), inactives show at the highest dose activity change, negative = inhibition, actives largely listed as inhibitors; AID 1508623; note: nearly all actives have a fitted effect of over 50% in size
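Quantitative HTS used concentration series of up to 57.5 uM final on HEK293 luciferase reporter cells, 24 h at 37 degrees C. Readout was Dual-Glo firefly luminescence.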
GALC G270D act = raises human GALC G270D mutant activity in cells; 145M-Twi-hGALC-G270D cells, HMU-beta-Gal fluorescence, 48 h; Potency, µM (doses to about 57.5 µM), actives largely listed as activators; AID 1159614; 45,000 tested, 0.1% active; P54803; note: 0% is about no effect; nearly all actives have a fitted effect of over 65% in size
Target sequence (P54803 whole entry G286D): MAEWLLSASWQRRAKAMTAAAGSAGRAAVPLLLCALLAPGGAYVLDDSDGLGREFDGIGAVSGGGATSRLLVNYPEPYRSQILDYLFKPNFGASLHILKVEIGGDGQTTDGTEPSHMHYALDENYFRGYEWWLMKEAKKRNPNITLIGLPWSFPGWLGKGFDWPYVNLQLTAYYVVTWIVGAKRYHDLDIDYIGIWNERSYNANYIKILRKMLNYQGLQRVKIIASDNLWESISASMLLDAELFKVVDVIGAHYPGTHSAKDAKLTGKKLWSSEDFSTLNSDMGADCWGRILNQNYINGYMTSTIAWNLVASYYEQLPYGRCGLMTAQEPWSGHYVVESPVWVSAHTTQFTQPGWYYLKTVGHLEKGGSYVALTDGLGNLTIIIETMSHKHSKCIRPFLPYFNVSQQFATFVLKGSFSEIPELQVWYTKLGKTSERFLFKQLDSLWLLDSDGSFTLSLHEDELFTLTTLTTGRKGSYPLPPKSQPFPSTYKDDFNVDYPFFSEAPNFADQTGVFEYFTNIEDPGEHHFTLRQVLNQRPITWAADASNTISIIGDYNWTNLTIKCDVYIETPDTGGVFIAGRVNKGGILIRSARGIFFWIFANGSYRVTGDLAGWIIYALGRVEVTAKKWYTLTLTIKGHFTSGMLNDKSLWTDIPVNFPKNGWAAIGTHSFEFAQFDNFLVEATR
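qHTS, 1536-well; 145M-Twi-hGALC-G270D cells (WT line also made) in DMEM/F12 + 10% FBS; compound incubation on live cells; HMU-β-gal 0.1 mM final, pH 5.2, NaTC; carbonate stop; fluorescence increase = enhanced residual activity.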
HTT-AS promoter = activates huntingtin-antisense promoter activity; Potency, µM (series often up to 57.5 µM), for inactives: at the top dose activity change, positive = activation, hits mostly activators; 48,000 tested, 0.24% active; AID 1508624; HEK293 HTT-AS promoter firefly luciferase reporter, 24 h; response scale: percent change from vehicle, -100% = no light; note: nearly all actives have a fitted effect of over 55% in size
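HEK293 Fluc reporter, 2,500 cells/well, 24 h pre-culture; cpds up to 57.5 uM final, 24 h 37 degrees C; Dual-Glo, 10 min RT; normalized vehicle = 0%, zero RLU = -100%.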
An asterisk follows results filed as active; i = inactive; ? = inconclusive; . = no result shown; [ ] = another dose, or the depositor's remark. Most compounds without a hit are left out; they make up all but 1.3% or so of the library. Calls come from the whole dose curve; as a rule, active = well fitted curve in the direction sought with a large enough effect; inconclusive = small, poorly fitted or top-dose-only effect, or another doubt; inactive = no such curve, though single readings can be large; an effect the other way counts as inactive or inconclusive. Potency is the fitted concentration of half-maximal effect.

SMILES	HTT prom inh	GALC G270D act	HTT-AS promoter
CCOc1cc(C(Nc2cc(C)ccn2)c2ccc3cccnc3c2O)ccc1OC (stereo not given)	35.5µM*	i	-39.1%
C1Cc2[nH]nc(-c3nn[nH]n3)c2C1	0.9%	.	-15.1%
CC(C)(C)Cn1c(N)nc2ccc(-c3[nH]c(C(C)(C)C)nc3-c3ccc(F)cc3)nc21	?	.	-31.3%
O=C(Nc1ccc(C(F)(F)F)cc1)c1cc(S(=O)(=O)N2CCCc3ccccc32)ccc1F	?	i	-73.5%
O=C(Nc1nc2c(F)cc(F)cc2s1)c1ccc(S(=O)(=O)N2CCc3ccccc32)cc1	22.4µM*	i	-56.1%
COCCOc1nc(-c2ccc(Cl)c(Cl)c2)n(-c2ccc(NC(=O)CCl)cc2)n1	-19.6%	.	-15.8%
O=C(O)C1=CC(O)C(O)[C@H](O)C1 (stereo not given in full)	-7.4%	.	-10.2%
CC1=C(C(=O)Nc2cc3cn[nH]c3cc2F)C(c2ccc(C(F)(F)F)cc2)CC(=O)N1 (stereo not given)	-3.6%	.	-13.3%
N[C@@H](CC(=O)N1CCn2c(nnc2C(F)(F)F)C1)Cc1cc(F)c(F)cc1F	4.4%	.	-2.7%
Cc1ccc(NCc2cccn2-c2nnc(N3CCC(C(=O)NCc4ccc(OC(C)C)cc4)CC3)s2)cc1	28.2µM*	i	-43.5%
CC1CCN(S(=O)(=O)c2ccc(C(=O)Nc3nc4ccc(F)cc4s3)cc2)CC1	-22.7%	i	-23.8%
COc1ccc(CNC(=O)Nc2ccc3c(c2)N(C)C(=O)c2ccccc2S3)cc1OC	?	i	-28.8%
O=C(C=CC=Cc1ccc2c(c1)OCO2)N1CCCCC1	22.5%	.	?
CCc1cc2cc(OC)c(OC)cc2c(Cc2ccccc2)n1	-1.3%	i	-12.4%
CCn1c(-c2nonc2N)nc2cncc(CNC3CCNCC3)c21	-3.9%	.	-3.8%
COc1ccc(CNc2nc(-c3ccco3)nn2C(=O)c2ccccc2C)cc1	16.2%	i	8.91µM*
Cc1cccc(N2CCN(S(=O)(=O)c3cc(C(=O)Nc4ccc(Oc5ccccc5)cc4)ccc3F)CC2)c1C	?	i	-30.3%
CCc1c(O)cc(O)c(C(=O)c2ccc(OCCN3CCOCC3)c(OC)c2)c1CC(=O)N(CCOC)CCOC	?	.	-53.6%
COc1cc(Nc2ncc3c(n2)-c2ccc(Cl)cc2C(c2c(F)cccc2OC)=NC3)ccc1C(=O)O	?	.	-43.8%
Cc1nc2cc(-c3ccc(Cl)cc3)nn2c(C)c1CCC(=O)N1CCN(c2ccccc2)CC1	1µM*	?	-75.3%
CCOc1ccc(S(=O)(=O)NCCc2csc3nc(-c4ccc(F)cc4)nn23)cc1	25.1µM*	i	-41.6%
Cc1ccc(S(=O)(=O)CCC(=O)N2CCN(c3nc4c(C)c(Cl)ccc4s3)CC2)cc1	-25.0%	i	-14.7%
Cc1ccc(NC(=O)c2ccc(C)c(S(=O)(=O)N3CCCCCC3)c2)cc1	?	i	-18.9%
CCOC(=O)N1CCN([N+]([O-])=NOc2ccc([N+](=O)[O-])cc2C#N)CC1	-22.4%	.	-35.1%
CN(C)[C@@H]1C(=O)C(C(N)=O)=C(O)[C@@]2(O)C(=O)C3=C(O)c4c(O)cccc4C[C@H]3C[C@@H]12	?	i	-27.9%
SMILES	HTT prom inh	GALC G270D act	HTT-AS promoter
Cc1cccc(NC(c2cccc(Cl)c2)c2ccc3cccnc3c2O)n1 (stereo not given)	10µM*	i	-38.5%
Cc1ccc(C(=O)Nc2ccc(Br)cc2)cc1S(=O)(=O)N1CCOCC1	20µM*	i	-22.4%
Cc1ccc(C(Nc2ccccn2)c2ccc3cccnc3c2O)cc1 (stereo not given)	?	i	-48.4%
CC(C)c1nn(-c2c(Cl)cccc2Cl)c2nc(Cc3ccc(OCCO)cc3)[nH]c(=O)c12	?	.	-41.7%
O=C(Nc1ccc(Br)cc1)c1ccc(F)c(S(=O)(=O)N2CCc3ccccc32)c1	14.1µM*	i	-44.6%
CCOc1ccc(NCc2cccn2-c2nnc(N3CCC(C(=O)NCc4cccc(OC)c4)CC3)s2)cc1	?	i	-46.5%
COc1ccc(C(=O)Nc2ccc(-c3nc4ccccc4s3)cc2C)cc1Cl	56.8%	i	1µM*
CCOc1ccc(NCc2cccn2-c2nnc(N3CCC(C(=O)NCc4ccc(C)cc4)CC3)s2)cc1	14.1µM*	i	-52.2%
CC(=O)[C@]1(O)Cc2c(O)c3c(c(O)c2[C@@H](O[C@H]2C[C@H](N)[C@@H](O)[C@H](C)O2)C1)C(=O)c1ccccc1C3=O	?	.	-28.0%
Cc1ccc(Cl)cc1N1CCN(C(=O)C2CCCN(Cc3nc(-c4cccc(Cl)c4)oc3C)C2)CC1 (stereo not given)	35.5µM*	i	-46.1%
Cc1cc(OCCCc2c(C(=O)O)n(Cc3cccnc3)c3c(-c4c(COc5ccc(N6CCN([S+](C)(=O)[O-])CC6)cc5)nn(C)c4C)cccc23)cc(C)c1Cl	?	.	-29.1%
COc1ccccc1N1CCN(C(CNC(=O)C(=O)NCc2ccc(F)cc2)c2cccnc2)CC1 (stereo not given)	?	i	-78.4%
COc1ccc(C(Nc2ccccn2)c2ccc3ccc(C)nc3c2O)cc1C (stereo not given)	?	i	-30.8%
Nc1ncnc2c1c(-c1cccc(OCc3ccccc3)c1)cn2C1CC(CN2CCCC2)C1 (stereo not given)	-27.4%	.	-11.9%
O=C(Nc1ccc(Br)cc1)C1CCCN1S(=O)(=O)c1ccc(F)cc1 (stereo not given)	35.5µM*	i	-42.1%
CCc1ccc(NCc2cccn2-c2nnc(N3CCCCCC3)s2)cc1	10µM*	i	-79.2%
CC(=O)c1ccc(N2CCN(c3ncnc4c3nc3n4CCCC3)CC2)cc1	?	i	-31.9%
O=C(c1ccc(C=Cc2n[nH]c3ccccc23)cc1)N1CCNCC1	18.1%	.	27.7%
COc1ccc(-c2nc(CSCC(=O)N3CCN(c4ccc(OC)cc4)CC3)c(C)o2)cc1	?	i	-21.7%
CCOC(=O)N1CCc2c(sc(NCc3ccc(OC)c(OC)c3OC)c2C(=O)Nc2ccc(OC)cc2OC)C1	?	i	-85.8%
COc1ccc(C(=O)NC(c2ccc(Cl)cc2)c2cc(Cl)c3cccnc3c2O)cc1 (stereo not given)	17.8µM*	i	-58.9%
O=C(Nc1ccc(Cl)cc1)c1cc(S(=O)(=O)N2CCCc3ccccc32)ccc1F	25.1µM*	i	-45.6%
CO[C@@H]1C(N(C)C(=O)c2ccccc2)C[C@H]2O[C@]1(C)n1c3ccccc3c3c4c(c5c6ccccc6n2c5c31)C(=O)NC4=O (stereo not given in full)	?	.	-34.1%
COCCn1c2c([n+](Cc3cnccn3)c1C)C(=O)c1ccccc1C2=O	?	.	-94.5%
CCOC(=O)c1c(C)oc2nc(C)nc(N3CCN(c4ccccc4)CC3)c12	?	i	-42.7%
COc1ccc(C(=O)Nc2cc(-c3nc4ccccc4s3)ccc2OC)cc1	7.3%	i	-3.2%
CC(C)Cc1ccc(S(=O)(=O)N2CCC(c3ccncc3)CC2)cc1	15.8µM*	i	-79.8%
CCS(=O)(=O)c1ccccc1C(=O)N1CCN(c2nc3ccccc3s2)CC1	14.1µM*	i	-44.4%

Screening data deposited in PubChem by National Center for Advancing Translational Sciences (NCATS).
